Source: PubChem (several laboratories)
HDAC3 inhib: human HDAC3 inhibition; O15379; recombinant HDAC3, fluorogenic peptide/trypsin coupled, fluorescence; inhibition, % at 8.3 µM; 320,000 tested, 0.15% active; AID 2718; in the data active means inhibition above about 26%, passing the limit was not always enough; inconclusive means no clear call, values can overlap the other calls
ANO1 block: mouse TMEM16A channel inhibition, primary screen; HEK293 TMEM16A/YFP iodide influx fluorescence, ionomycin; normalized B-score (activity score, 25-100; higher = stronger inhibition) at 10 µM; 310,000 tested, 1.2% active; AID 588511;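 active means ratio plate-corrected score three or more library SD toward inhibition, starting fluorescence score within five deviations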;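 further: score derived from kinetic fluorescence span divided by baseline fluorescence per well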
CHT PAM: allosterically activates the human high affinity choline transporter; CHT-expressing cells, membrane potential dye, choline EC20; active compounds read high; LV-AA mutant CHT in HEK293 cells; Q9GZV3; 310,000 tested, 0.49% active; B-score at 10 µM;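 active means initial fluorescence not abnormally high and integrated response B-score, plate-corrected, over 3 SD above library mean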
Target sequence (Q9GZV3 whole entry, looked up): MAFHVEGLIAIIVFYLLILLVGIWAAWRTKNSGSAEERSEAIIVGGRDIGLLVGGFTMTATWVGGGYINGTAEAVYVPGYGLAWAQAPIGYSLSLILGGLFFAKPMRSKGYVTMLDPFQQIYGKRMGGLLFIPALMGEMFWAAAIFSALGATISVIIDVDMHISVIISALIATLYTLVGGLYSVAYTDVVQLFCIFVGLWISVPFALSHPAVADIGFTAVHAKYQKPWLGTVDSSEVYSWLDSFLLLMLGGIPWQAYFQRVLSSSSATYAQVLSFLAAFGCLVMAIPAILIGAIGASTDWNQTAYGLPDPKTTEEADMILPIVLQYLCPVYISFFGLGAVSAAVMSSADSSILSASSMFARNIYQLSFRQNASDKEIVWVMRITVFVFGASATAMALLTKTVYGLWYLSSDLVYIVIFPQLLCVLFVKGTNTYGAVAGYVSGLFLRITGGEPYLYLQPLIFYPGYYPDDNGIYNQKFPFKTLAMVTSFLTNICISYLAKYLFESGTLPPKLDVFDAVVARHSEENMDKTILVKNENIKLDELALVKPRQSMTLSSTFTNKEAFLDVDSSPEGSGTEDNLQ
CHT block: inhibitors of human choline transporter CHT; CHT-expressing cells, membrane potential dye, choline response; active compounds read low; B-score at 10 µM; 310,000 tested, 0.86% active; AID 488975;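 active means B-score over 3 SD under the library average, and starting fluorescence ratio not unusually high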;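 further: choline stimulus applied at its EC90 after an EC20 pre-addition; B-score computed on integrated fluorescence ratio after choline addition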
TMEM16A act: activates or potentiates the mouse TMEM16A chloride channel. B-score at 10 µM. Q8BHY3. HEK293 TMEM16A/YFP-H148Q/I152L, iodide quench fluorescence; active compounds read low. 340,000 tested, 0.3% active. AID 623877;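 active means fluorescence-ratio B-score plate-corrected deviation score at least 3 library SD below zero, with starting fluorescence score within 5 deviations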;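 further: channel opened by trigger with iodide after compound preincubation; score built on the fluorescence ratio of max minus min over baseline; more negative score means more quench and so TMEM16A activation or potentiation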
PHOSPHO1 inh: PHOSPHO1 (human) inhibition; AID 1565; inhibition, % at 13.3 µM; recombinant PHOSPHO1, absorbance phosphatase assay; Q8TCT1; 290,000 tested, 1.1% active; in the data active means inhibition above about 60%
* = called active by the depositor; i = inactive; u = inconclusive; x = no result shown. This is a sample that favours compounds with a hit; in the whole collection about 3.2% have one here.

SMILES	HDAC3 inhib	ANO1 block	CHT PAM	CHT block	TMEM16A act	PHOSPHO1 inh
O=C(OC1CCCCC1)c1ccc2c(c1)C1C=CCC1C(C(=O)O)N2 (stereo not drawn)	x	x	x	x	x	83*
CCOc1ccccc1NC(=O)C(NCC1CCCCC1)c1ccccc1 (stereo not drawn)	2	25*	i	i	i	28
CCOC(=O)N1CCC(N2C(=O)c3ccc(C(=O)NCCC(C)C)cc3C2=O)CC1	-2	i	i	i	i	11
Cc1ccc(C(=O)NC(=S)NNS(=O)(=O)c2ccccc2)cc1	7	i	i	i	i	62*
Cc1cc(C)c2nc(SCC(=O)Nc3cc(C)on3)c(C#N)cc2c1	-7	i	i	i	i	35
COc1ccc(CNC(=O)c2cccnc2SC)cc1OC	0	i	i	i	i	-22
Cc1ccc(CNC(=O)CSCc2ccccc2)cc1	3	i	i	i	i	29
CCOC(=O)c1c(N)sc2c1CCSC2	-4	i	i	i	i	65*
O=C(NCc1ccc(S(=O)(=O)NC2CCCCC2)s1)c1ccccc1	-5	i	i	i	i	34
CC1=C(C(=O)OCC2CCCO2)C(c2ccsc2)C2=C(CCCC2=O)N1 (stereo not drawn)	-13	i	i	i	i	21
Cc1cc(C)n2cc(CSc3nc4cc(Cl)ccc4o3)nc2n1	-8	i	i	i	i	-3
CC(C)(C)OC(=O)NNC(=S)NCc1ccc(Cl)cc1	1	i	i	i	i	73*
CCOC(=O)c1c(C)c(C)n(Cc2cccc(OC)c2OC)c1C	6	i	i	i	i	-7
O=C(Nc1ccc2c(c1)OCCO2)C1CCN(C(=O)c2ccc([N+](=O)[O-])cc2)CC1	-1	i	i	i	i	66*
C/C(=N\NS(C)(=O)=O)c1ccccc1	-5	i	i	i	i	12
COc1ccccc1N1CCN(C2CC(=O)N(c3ccccc3)C2=O)CC1 (stereo not drawn)	-3	i	i	i	i	45
O=C(N/N=C/c1c[nH]c2ccccc12)c1cc(-c2ccc(-c3ccccc3)cc2)n[nH]1	-24	i	i	i	i	41
O=C(NCC1OCCc2ccccc21)c1ccc(NC(=O)c2ccc(Cl)cc2Cl)cc1 (stereo not drawn)	1	i	i	i	i	-24
COc1ccccc1Nc1nnc(SCC(=O)N2CCCC2=O)s1	1	i	i	i	i	61*
Cc1ccc(SCc2c(C#N)c3ccccc3n2C)cc1	3	25*	i	i	i	2
CCN(C(=O)c1ccc(=O)n(C)n1)c1c(N)n(Cc2ccccc2)c(=O)[nH]c1=O	x	x	x	x	i	x
FC(F)(F)c1cccc(-c2nnc(-c3ccccc3)c(N3CCOCC3)n2)c1	3	i	i	i	i	32
O=c1c2c([nH]c3ccccc13)CCCCC2	-2	i	i	i	i	33
O=C(Cn1cnc2ccccc2c1=O)N1CCc2ccccc2C1	-9	i	i	i	i	63*
Cc1ccc(S(=O)(=O)c2c(N)n(CCN3CCOCC3)c3nc4ccccc4nc23)cc1C	-15	i	i	i	-20*	5
SMILES	HDAC3 inhib	ANO1 block	CHT PAM	CHT block	TMEM16A act	PHOSPHO1 inh
CN(C)c1cccc2c1c(NC(=O)c1ccc(F)cc1)nn2C	0	i	i	i	i	62*
CCC(C)[C@H](NC(=O)[C@@H]1CSC2c3ccccc3C(=O)N21)C(=O)N1CCCCC1 (stereo partly drawn)	0	i	i	i	i	65*
CC(C)CN=CC1=C(O)c2ccccc2C1=O	11	i	i	i	i	13
COc1cc2ccccc2cc1C(=O)N/N=C/c1ccc2c(c1)OCO2	4	i	i	i	i	61*
CCCC(=O)n1nc(-c2ccco2)nc1SCc1ccccc1	48*	i	i	i	i	-1
CC1Cc2ccccc2N1Cc1nc2scc(-c3cccs3)c2c(=O)[nH]1 (stereo not drawn)	3	i	i	i	i	88*
Cc1ccc(N(CC(=O)Nc2ccc(C)cn2)S(=O)(=O)c2c(C)nn(C)c2C)cc1	-5	i	i	i	i	4
N#CC1=C2N=C(N)c3c(sc4c3CCCCC4)N2C2=C(C(=O)CCC2)C1c1ccccc1 (stereo not drawn)	5	i	i	i	i	70*
O=C1CCN(N=Nc2cccc(Cl)c2)N1	0	i	i	i	x	72*
Cc1nc2ccc(C(=O)Nc3ccc4nc[nH]c4c3)cc2[nH]1	-1	i	i	i	i	x
COc1cc(C(=O)NNC(=O)/C=C/c2ccccc2)cc(OC)c1OC	2	x	x	x	i	x
CC1CCc2c(sc3nc(C4CC4)nc(N4CCN(C(=O)c5ccco5)CC4)c23)C1 (stereo not drawn)	-6	100*	i	i	i	x
COc1ccc(C2CC(O)(c3ccccc3)Oc3cc(OC)c(OC)c(OC)c32)cc1 (stereo not drawn)	41*	i	i	i	i	11
COc1cc(O)c(C(C)=O)c(CC(=O)O)c1	-4	i	i	i	i	-19
Oc1ccc(/C=N/n2cnn(Cc3ccccc3Cl)c2=S)c(O)c1	-2	i	i	i	i	-20
N#Cc1c(Cl)nc(SCc2ccccc2)nc1-c1ccccc1	1	i	i	i	x	96*
Cc1cccc(N2CCN(C(=O)Cc3ccc(-n4c(=O)[nH]c5ccsc5c4=O)cc3)CC2)c1C	6	i	i	i	i	-19
O=[N+]([O-])c1ccc(CSc2nc3ccccc3o2)cc1	1	i	i	i	i	16
CCn1c(SCC(=O)N(Cc2ccccc2)C2CCS(=O)(=O)C2)nc2ccccc2c1=O (stereo not drawn)	0	i	i	i	i	63*
Cc1oc(/N=C/c2c(O)ccc3ccccc23)c(C#N)c1C	x	x	x	x	x	-6
COCCN=C1Sc2nc3ccc(C)cc3cc2CN1Cc1ccco1	2	i	i	i	i	97*
